# From PubChem
# Sampled rows, rich in hits. Any-hit rate of the full collection: about 28%.
# CYP2C19 inh: human CYP2C19 inhibition; 21% of 96,000 active; inhibition, % at 5 µM; P33261; AID 778; CYP2C19 Supersomes, luciferin-H EGE luminescence, 30 min;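 active = CYP2C19 inhibition above a set limit at 5 µM in the primary screen, cut at about 50% in these data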;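 note: plate controls were negative control wells for no effect and 2.5 mM tranylcypromine positive control for full effect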
# CYP2C9 inh: inhibitors of human CYP2C9; P11712; CYP2C9 Supersomes, luciferin-H conversion, luminescence; inhibition, % at 5 µM; 20% of 96,000 active;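 active = blocking of liver enzyme CYP2C9 beyond about 50% at 5 µM, limit read from the data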
# Target sequence (P11712 whole entry, looked up): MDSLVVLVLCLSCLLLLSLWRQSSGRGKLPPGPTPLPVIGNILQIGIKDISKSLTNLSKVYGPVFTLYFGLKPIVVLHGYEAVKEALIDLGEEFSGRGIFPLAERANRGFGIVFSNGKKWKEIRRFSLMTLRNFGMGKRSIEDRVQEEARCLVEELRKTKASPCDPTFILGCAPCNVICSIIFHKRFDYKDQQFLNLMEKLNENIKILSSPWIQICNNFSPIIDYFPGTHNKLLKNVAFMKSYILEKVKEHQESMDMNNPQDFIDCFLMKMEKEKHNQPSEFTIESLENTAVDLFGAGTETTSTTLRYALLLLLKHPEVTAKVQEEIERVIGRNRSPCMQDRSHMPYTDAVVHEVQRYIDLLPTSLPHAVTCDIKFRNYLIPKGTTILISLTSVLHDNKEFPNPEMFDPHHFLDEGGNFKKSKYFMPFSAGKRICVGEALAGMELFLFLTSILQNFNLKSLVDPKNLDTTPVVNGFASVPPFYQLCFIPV
# PLK1 kinase inh: blocks human PLK1 kinase activity; inhibition, % at 10 µM; P53350; recombinant PLK1 kinase, TR-FRET peptide phosphorylation; AID 619; 0.53% of 97,000 active;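 active = inhibition of 50% or more in the single-concentration screen; inactive = inhibition below 50%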;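 note: 0% = DMSO max control and 100% = H-89 dihydrochloride min control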
# CYP2C9 act: increases human cytochrome P450 2C9 activity; 1.4% of 96,000 active; activation factor at 5 µM; recombinant CYP2C9, luciferin-H conversion, luminescence; active compounds read high; factor 1 = untreated enzyme, 0 = blocked;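 active = activation factor of 2 or more for CYP2C9 at a 5 µM dose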;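 note: 0 = sulfaphenazole-blocked wells and 1 = vehicle-only wells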
# CYP2C19 activ: increases human CYP2C19 enzyme activity; P33261; recombinant CYP2C19, luciferin-H EGE luminescence; active compounds read high; 0 = fully inhibited enzyme, 1 = untreated enzyme; activation factor at 5 µM; 96,000 tested, under 10 active; AID 1025;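 active = activation factor of at least 2 at 5 µM in the primary screen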;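 note: 0 = wells with 2.5 mM tranylcypromine and 1 = vehicle-only wells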
# Plk1 PBD FP: blocks phosphopeptide binding to human Plk1 polo box domain; inhibition, %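 (tested at about 20 µM)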; 0.13% of 97,000 active; Plk1 PBD phosphopeptide binding, fluorescence polarization; P53350; in the data active = inhibition above about 34%, passing the limit was not always enough
# Starred values were filed as active, the others as inactive; . = not tested or not shown.
SMILES,CYP2C19 inh,CYP2C9 inh,PLK1 kinase inh,CYP2C9 act,CYP2C19 activ,Plk1 PBD FP
Cc1ccccc1C(=O)c1c[nH]c(C(=O)NCc2ccco2)c1,7,12,-6,0.9,0.9,-2
C/C(=N/OCC(=O)Nc1ccccc1)c1cccs1,36,45,-7,0.6,0.6,-16
Nn1cc(-c2ccccc2)nc1SCC(=O)N1CCN(S(=O)(=O)c2ccc3ccccc3c2)CC1,19,47,-9,0.5,0.8,-18
Clc1ccc(OCc2nc(-c3ccccn3)n[nH]2)cc1,65*,51*,-8,0.5,0.3,1
Cn1c(C(F)(F)F)nc2c(=O)oc3ccccc3c21,2,-3,-5,1,1,-19
OC(C#Cc1ccccn1)c1cccs1 (configuration not stated),23,11,2,0.9,0.8,10
CCn1c2ccccc2c2cc(NC(=O)CSc3nnc(-c4ccc(OC)cc4)n3N)ccc21,18,24,-13,0.8,0.8,28
COc1cccc(N2CCN(C(=O)C3C4C=CC5(CN(Cc6ccccc6Cl)C(=O)C35)O4)CC2)c1 (configuration not stated),22,62*,.,0.4,0.8,.
CSc1ccc(CNc2ccc(Cl)cc2)cc1,96*,3,-12,1,0,9
O=C(COC(=O)C1(c2ccc(F)cc2)CCCC1)N1CCN(C(=O)c2ccco2)CC1,73*,82*,-15,0.2,0.3,25
COc1cc(-c2nn3c(COc4ccccc4)nnc3s2)cc(OC)c1OC,12,25,.,0.7,0.9,.
Cc1cc(NC(=O)Cn2cnc3c2c(=O)n(C)c(=O)n3C)n(-c2ccccc2)n1,-14,-2,-5,1,1.1,6
Cc1ccc2nc(CSc3nc(C)ccc3C#N)[nH]c2c1,58*,50,-6,0.5,0.4,-23
CC(=O)N1CCC(N(CCN2CCOCC2)C(=O)Nc2ccc(Cl)c(Cl)c2)CC1,.,.,-8,.,.,18
CCCOc1ccc(S(=O)(=O)NCc2ccc(OC)cc2)cc1,58*,23,-2,0.8,0.4,5
O=C(NCCc1ccccc1)C1CCCN(S(=O)(=O)c2cccnc2)C1 (configuration not stated),12,16,-5,0.8,0.9,2
COCCCN1C(=O)c2[nH]nc(-c3cc(C)cc(C)c3O)c2C1c1ccc(O)c(OC)c1 (configuration not stated),87*,63*,-5,0.4,0.1,17
Cc1nn(Cc2ccccc2)c(C)c1NC(=O)CSc1nc2sc3c(c2c(=O)n1C)CCC3,.,.,-14,.,.,-8
O=C(c1ccccc1)c1coc2ccc(O)c(CN3CCOCC3)c12,96*,56*,-6,0.4,0,5
CCCCc1ccc(NS(=O)(=O)c2cccs2)cc1,49,59*,-7,0.4,0.5,5
O=C(Cn1[nH]c(=O)c2ccccc2c1=O)NC1CCCCCC1,25,1,-7,1,0.8,32
O=C1CSC(c2ccncc2)N1Cc1ccco1 (configuration not stated),18,22,-3,0.8,0.8,2
CC[n+]1c(P(=O)([O-])c2ccccc2)[nH]c2ccccc21,-16,-14,-7,1.1,1.2,-1
CCOc1cc(-c2c(C#N)c(=O)[nH]c3c2c(C)nn3-c2ccc(F)cc2)ccc1O,12,91*,.,0.1,0.9,.
CC(C)C(=O)Nc1cccc(C(=O)Nc2nnc(C(C)(C)C)s2)c1,-5,19,-6,0.8,1.1,-17
SMILES,CYP2C19 inh,CYP2C9 inh,PLK1 kinase inh,CYP2C9 act,CYP2C19 activ,Plk1 PBD FP
NC(=O)C1(N2CCCCC2)CCN(C(=O)CCCn2c(=O)[nH]c3ccsc3c2=O)CC1,-2,30,-6,0.7,1,6
CC1CCCCC1n1c(=S)[nH]c2ccccc2c1=O (configuration not stated),72*,20,-6,0.8,0.3,12
COCCn1ccc(O)c(Cc2ccc(Cl)cc2)c1=O,30,15,-11,0.8,0.7,0
CCOC(=O)C(C)n1cnc2c(nnn2Cc2ccc(C)cc2)c1=O (configuration not stated),53*,-191,-11,2.9*,0.5,4
COc1cccc(-c2nc(CS(=O)CC(=O)NC3CC3)c(C)o2)c1 (configuration not stated),14,28,69*,0.7,0.9,-12
CC(=O)c1c(C)n([O-])c2cc(C)ccc2[n+]1=O,4,14,-14,0.9,1,13
CCOC(=O)c1cc(-c2ccco2)nc2c1c(C)nn2-c1ccccc1,-11,29,-15,0.7,1.1,-9
Cc1sc2ncn(CC(=O)NCCN3CCOCC3)c(=O)c2c1S(=O)(=O)N1CCC(C)CC1,-10,-4,-4,1,1.1,4
Cc1noc(N)c1C(=O)Nc1ccc(F)cc1,2,17,-7,0.8,1,-32
COc1ccccc1N(C)S(=O)(=O)c1ccc(C(=O)N(CC(N)=O)C(C)C)cc1,-11,0,2,1,1.1,1
CN(C)c1nc2n(c(=S)n1)CCS2,-3,-9,-9,1.1,1,11
CC(C)(C)NCC(O)COCc1ccc(Cl)cc1 (configuration not stated),14,0,-6,1,0.9,-3
CCN(CCNC(=O)CN1CCN(Cc2ccc(Cl)cc2)C1=O)c1ccccc1,57*,52*,-6,0.5,0.4,9
O=C(N/N=C/c1c(Cl)cccc1Cl)c1ccc(F)cc1,28,-10,30,1.1,0.7,33
CC1(C(=O)NCc2ccccc2)Oc2ccccc2NC1=O (configuration not stated),77*,76*,-13,0.2,0.2,12
COc1ccc2c(c1)c(C(O)CN1CCC3(CC1)OCCO3)c(C)n2C (configuration not stated),26,7,-14,0.9,0.7,10
COc1ccc(-c2nc(CS(=O)CC(=O)NCc3cccnc3)c(C)o2)cc1 (configuration not stated),48,62*,-1,0.4,0.5,0
COc1cc2c(=O)n(CCCN3CCOCC3)c(=S)[nH]c2c(OC)c1OC,1,6,5,0.9,1,9
O=C(COc1ncnc2sccc12)N1CCN(S(=O)(=O)c2ccc(Cl)cc2)CC1,1,12,1,0.9,1,-16
CCOc1cc(C(=O)N2CCOCC2)ccc1OCc1ccccc1,-3,6,-11,0.9,1,27
Brc1cccc(OCCOCCn2ccnc2)c1,100*,99*,-1,0,0,-2
FC(F)(F)C1CC(c2cccs2)Nc2ncnn21 (configuration not stated),6,8,-10,0.9,0.9,-11
COCCn1c(SCC(=O)NCc2ccco2)nnc1C(C)C,.,.,-1,.,.,7
Cc1ccc(S(=O)(=O)CNC(=S)c2ccc3ccccc3c2)cc1,60*,60*,0,0.4,0.4,1
